Measurements reported in the supplement of paper PMC7156485.
± gives the standard deviation of the averaged measurements.

Tested on: HCC1569
Assay: cell number relative to DMSO (% of DMSO); higher = more cells (less growth inhibition / toxicity)
Details: concentration: 10 µM; 24 h
In short: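 H1.0 nuclear intensity or cell number is stated as percent of the plate control, based on the median of replicates, and HCC1569 values were smoothed for positional effects. These came from HCC1569 and TDF cells treated with compounds at 10 µM for 24 h at 37 °C in triplicate, then fixed in 3.7% formaldehyde and stained with a rabbit anti-H1.0 antibody, an AlexaFluor 647 secondary and DAPI.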
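Further: TDF denotes transformed human dermal fibroblasts of mesenchymal origin.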

SMILES	cell number
Br.CN1CCc2c(cc(O)c(O)c2Cl)C(c2cccc(Cl)c2)C1 (stereo not given)	89.6
COc1cc(OC)cc(C(CNc2ncnc3c2ncn3C2OC(CO)C(O)C2O)c2ccccc2C)c1 (stereo not given)	101
NS(=O)(=O)c1ccc(-n2nc(C(F)(F)F)cc2-c2ccc(Cl)cc2)cc1	90.5
COC1C(OC(=O)c2ccc(C)[nH]2)C(O)C(Oc2ccc3c(O)c(NC(=O)c4c[nH]c(C(=O)Nc5c(O)c6ccc(OC7OC(C)(C)C(OC)C(OC(=O)c8ccc(C)[nH]8)C7O)c(C)c6oc5=O)c4C)c(=O)oc3c2C)OC1(C)C (stereo not given) [Coumermycin A1]	94.7
COc1cc2c(c(OC)c1OC)-c1c(cc(OC)c(OC)c1OC)CC(C)C(C)C2 (stereo not drawn) [R(+)-Schisandrin A]	105
Cc1c(CC(C)(C)C(=O)O)n(Cc2ccc(Cl)cc2)c2ccc(F)cc12	107
O=C(CCc1ccc(O)cc1)c1c(O)cc(O)cc1OC1OC(CO)C(O)C(O)C1O (stereo not given) [Phlorizine]	101
NNCCc1ccccc1.O=S(=O)(O)O [Phenelzine sulfate]	103
O=C(O)Cc1ccc(O)c(O)c1 [3,4-Dihydroxyphenylacetic acid]	104
CCC1OC(=O)C(C)C(OC2CC(C)(OC)C(O)C(C)O2)C(C)C(OC2OC(C)CC(N(C)C)C2O)C(C)(O)CC(C)CN(C)C(C)C(O)C1(C)O (stereo not given) [Azithromycin]	106
O=c1cc(-c2ccc(O)cc2)oc2cc(OC3OC(CO)C(O)C(O)C3O)c(C3OC(CO)C(O)C(O)C3O)c(O)c12 (stereo not given) [Saponarin]	98.8
CCCCCC(=O)c1c(O)c(Cl)c(OC)c(Cl)c1O [1-(3,5-dichloro-2,6-dihydroxy-4-methoxyphenyl)-1-hexanone]	93.6
COc1c(N2CC3CCCNC3C2)c(F)cc2c(=O)c(C(=O)O)cn(C3CC3)c12.Cl (stereo not given) [Moxifloxacin.HCl]	101
Nc1ncnc2c1nc(Sc1ccc(Cl)cc1)n2C1OC2COP(=O)([O-])OC2C1O.[Na+] (stereo not given) [8-(4-Chlorophenylthio)-cAMP sodium]	104
CCCCC(C)(O)CC=CC1C(O)CC(=O)C1CCCCCCC(=O)OC (stereo not given) [Misoprostol]	106
CN1CCC(=C2c3ccccc3C=Cc3ccccc32)CC1.Cl [Cyproheptadine hydrochloride]	98
Cl.Clc1cccc(Cl)c1NC1=NCCN1 [Clonidine.HCl]	103
CCCCNc1cc(C(=O)O)cc(S(N)(=O)=O)c1Oc1ccccc1 [Bumetanide]	102.7 ± 0.95
CCCCCCCCCCCCCC=CC(O)C(CO)N(C)C (stereo not given) [N,N-Dimethylsphingosine]	110
CCCCCCCC/C=C\CCCCCCCC(N)=O [(9Z)-9-octadecenamide]	102

SMILES	cell number
Cl.O=S(=O)(c1cccc2cnccc12)N1CCCNCC1	100
C=C1NC(=O)C2=C(CCSC2)N1	102
COc1ccc(-n2[nH]c3c(cnc4ccccc43)c2=O)cc1 [2-(4-methoxyphenyl)-1H-pyrazolo[4,3-c]quinolin-3(2H)-one]	103
Cc1cc(Nc2cc(N3CCN(C)CC3)nc(Sc3ccc(NC(=O)C4CC4)cc3)n2)n[nH]1 [Tozasertib]	70.4
COc1ccc(OC)c2c(=S)c3ccccc3[nH]c12	105
NC(=S)NN=Cc1ncccc1N [3-amino-2-pyridinecarbaldehyde thiosemicarbazone]	77.2
CNC1C(OC2C(OC3C(O)C(O)C(N=C(N)N)C(O)C3N=C(N)N)OC(C)C2(O)C=O)OC(CO)C(O)C1O (stereo not given) [Streptomycin]	105
O=c1c(-c2ccc(O)cc2)coc2cc(O)cc(O)c12 [Genistein]	97.9 ± 4.4
COc1ccccc1N1CCN(CCN(C(=O)c2ccc(I)cc2)c2ccccn2)CC1.Cl [p-MPPI hydrochloride]	97.4
Cc1cc2cc3c(C)cc(=O)oc3c(C)c2o1 [4,5',8-Trimethylpsoralen]	97.9
CCCNC(C)C(=O)Nc1ccccc1C.Cl (stereo not given) [Prilocaine hydrochloride]	103
COc1cc2ncnc(Nc3cccc(Cl)c3)c2cc1OC [Tyrphostin AG 1478]	92.8
CC1=CCC2(C)CCC(O)(C(C)C)C2C(OC(=O)c2ccc(O)cc2)C1 (stereo not given) [Ferutinin]	102
CCCCCCCCCCCC=CC(C)(C)C=CCCCC(=O)O [7,7-Dimethyl-(5Z,8Z)-eicosadienoic acid]	102
CC(C)[N+]1(C)C2CCC1CC(OC(=O)C(CO)c1ccccc1)C2.[Br-] (stereo not given) [Ipratropium.Br]	102
C#C[C@@]1(OC(C)=O)CC[C@H]2[C@@H]3CCC4=CC(=O)CC[C@@H]4[C@H]3CC[C@@]21C [(17beta)-17-ethynyl-3-oxoestr-4-en-17-yl acetate]	90.4
Cl.Clc1cccc(Cl)c1NC1=NCCN1 [Clonidine hydrochloride]	99.2
CN(C)CCC(c1ccc(Cl)cc1)c1ccccn1 (stereo not given) [Chlorpheniramine]	100
Clc1ccccc1C(c1ccccc1)(c1ccccc1)n1ccnc1 [Clotrimazole]	75.1
N[C@@H](CCCC(=O)O)C(=O)O [L-2-aminoadipic acid]	105
